Measurements: PubChem BioAssay (NCI)
About 79,000 compounds went through this panel and 15% of them were active in at least one assay; those are over-represented in the sample as a whole. Values without a mark were called inactive. Active and inactive are the calls of the source. Rule as the data show it: active = growth inhibition above about 70%; inactive = the rest.

Experiments:
[1] = NCI Yeast Anticancer Drug Screen. Data for the rad52 strain (AID 147);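 also: 0% = growth of vehicle-treated control cultures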; details: S. cerevisiae rad52 mutant growth inhibition, active compounds read high
In short: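 Here a repair-compromised yeast strain receives each compound; its growth is then quantified and normalised to vehicle-only controls.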

[2] = NCI Yeast Anticancer Drug Screen. Data for the wt1 strain (AID 149);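 also: 0% = growth of vehicle-treated wt1 cultures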; details: S. cerevisiae wt1 strain (SPY 50644) growth inhibition, active compounds read high
In short: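 Growth inhibition read against vehicle controls after compound exposure of the wt1 yeast strain.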

[3] = NCI Yeast Anticancer Drug Screen. Data for the rad50EPP+ strain (AID 151);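 also: 0% = growth of vehicle-treated control cultures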; details: S. cerevisiae rad50 mutant strain, active compounds read high
In short: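 Read-out is yeast growth inhibition relative to vehicle; cells used were the rad50EPP+ strain.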

[4] = NCI Yeast Anticancer Drug Screen. Data for the mgt1 strain (AID 153); details: S. cerevisiae mgt1 mutant growth inhibition, active compounds read high
In short: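 Measured: inhibition of mgt1 yeast growth by compound, normalized to vehicle-treated cultures.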

[5] = NCI Yeast Anticancer Drug Screen. Data for the rad50 strain (AID 155);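 also: 0% = growth of vehicle-only cultures of the same strain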; details: S. cerevisiae rad50 strain growth inhibition, active compounds read high
In short: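 Readout: growth inhibition relative to vehicle-treated cultures. Compound exposure was carried out in a genetically defined yeast strain deficient in DNA damage repair.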

[6] = NCI Yeast Anticancer Drug Screen. Data for the mec2-1 strain (AID 157); details: S. cerevisiae mec2-1 strain, active compounds read high
In short: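 Using mec2-1 yeast: add compound, measure growth, express inhibition versus vehicle-treated cultures.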

[7] = NCI Yeast Anticancer Drug Screen. Data for the rad14 strain (AID 159);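 also: 0% = growth of vehicle-treated control cultures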; details: S. cerevisiae rad14 strain growth inhibition, active compounds read high
In short: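 Growth inhibition vs vehicle controls; genetically altered yeast strain (DNA damage repair defect) treated with test compounds.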

[8] = NCI Yeast Anticancer Drug Screen. Data for the sgs1 mgt1 strain (AID 161);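 also: 0% = growth of cultures given vehicle only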; details: S. cerevisiae sgs1 mgt1 strain, active compounds read high
In short: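 Yeast cells carrying a defined DNA-repair defect were exposed to test compounds. Growth inhibition was measured relative to vehicle-treated controls.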

[9] = NCI Yeast Anticancer Drug Screen. Data for the CLN2oe strain (AID 163);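 also: 0% = growth of vehicle-only control cultures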; details: S. cerevisiae CLN2oe strain, active compounds read high
In short: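 Whole-cell yeast growth assay. A strain engineered for altered cell-cycle control received compound, and inhibition relative to vehicle-treated cultures was recorded.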

[10] = NCI Yeast Anticancer Drug Screen. Data for the cln2 rad14 strain (AID 165);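 also: 0% = growth equal to vehicle treated cultures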; details: S. cerevisiae cln2 rad14 strain, active compounds read high
In short: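 Yeast strain cln2 rad14, bearing defects in cell cycle control and DNA repair, serves as the test system; values reflect growth inhibition compared with vehicle.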

[11] = NCI Yeast Anticancer Drug Screen. Data for the bub3 strain (AID 167); details: S. cerevisiae bub3 mutant strain, active compounds read high
In short: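 Readout: yeast growth inhibition, expressed relative to vehicle-only wells. The test organism is a mutant strain from a panel with lesions in DNA repair or checkpoint genes.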

[12] = NCI Yeast Anticancer Drug Screen. Data for the wt2 strain (AID 169);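 also: 0% = growth of vehicle-treated yeast cultures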; details: S. cerevisiae wt2 strain growth inhibition, active compounds read high
In short: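 Treated yeast vs. vehicle-treated yeast: growth inhibition determined.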

[13] = NCI Yeast Anticancer Drug Screen. Data for the mlh1 strain (AID 171);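 also: 0% = growth of vehicle-treated control cultures of the same strain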; details: S. cerevisiae mlh1 strain growth inhibition, active compounds read high
In short: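 A yeast strain with a defined genetic lesion serves as the test organism. Cultures receive compound or vehicle, and growth is measured.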

[14] = NCI Yeast Anticancer Drug Screen. Data for the sgs1 strain (AID 173);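 also: 0% = growth of vehicle-only control cultures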; details: S. cerevisiae sgs1 mutant, active compounds read high
In short: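 A genetically defined yeast mutant is incubated with the test compound, and its growth is compared to that of the same strain given vehicle.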

[15] = NCI Yeast Anticancer Drug Screen. Data for the mlh1 rad18 strain (AID 175); details: S. cerevisiae mlh1 rad18 strain growth inhibition, active compounds read high
In short: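 Steps: expose repair-defective yeast to compound; measure growth; express inhibition against vehicle-treated controls.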

[16] = NCI Yeast Anticancer Drug Screen. Data for the rad18 strain (AID 177); details: S. cerevisiae rad18 mutant growth inhibition, active compounds read high
In short: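 Measured value is growth inhibition of a yeast strain bearing a DNA repair alteration, referenced to vehicle-treated cells.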

[17] = at 5.0 µM (retest, dose inferred, filed as 0.5)
[18] = at 50.0 µM (retest, dose inferred, filed as 5.0)

CC(/C=C/c1ccc([N+](=O)[O-])o1)=N/N1CC(CN2CCOCC2)OC1=O (stereo not drawn)
growth inhibition ([1]; at 1.2 µM): -5% | growth inhibition ([1]; at 3.7 µM): 5% | growth inhibition ([1]; at 11.0 µM): 48% | growth inhibition ([1]; at 33.0 µM): 94% (active) | growth inhibition ([1]; at 100.0 µM): 98% (active) | growth inhibition ([2]; at 1.2 µM): 2% | growth inhibition ([2]; at 3.7 µM): 11% | growth inhibition ([2]; at 11.0 µM): 36% | growth inhibition ([2]; at 33.0 µM): 66% | growth inhibition ([2]; at 100.0 µM): 96% (active) | growth inhibition ([3]; at 1.2 µM): -4% | growth inhibition ([3]; at 3.7 µM): 4% | growth inhibition ([3]; at 11.0 µM): 34% | growth inhibition ([3]; at 33.0 µM): 58% | growth inhibition ([3]; at 100.0 µM): 76% (active) | growth inhibition ([4]; at 1.2 µM): -2% | growth inhibition ([4]; at 3.7 µM): -4% | growth inhibition ([4]; at 11.0 µM): 12% | growth inhibition ([4]; at 33.0 µM): 30% | growth inhibition ([4]; at 100.0 µM): 85% (active) | growth inhibition ([5]; at 1.2 µM): -9% | growth inhibition ([5]; at 3.7 µM): -6% | growth inhibition [5, 17]: 9% | growth inhibition ([5]; at 11.0 µM): 35% | growth inhibition ([5]; at 33.0 µM): 90% (active) | growth inhibition [5, 18]: 90% (active) | growth inhibition ([5]; at 50.0 µM): 91.8% (active) | growth inhibition ([5]; at 100.0 µM): 97% (active) | growth inhibition ([6]; at 1.2 µM): 2% | growth inhibition ([6]; at 3.7 µM): 0% | growth inhibition [6, 17]: 7% | growth inhibition ([6]; at 11.0 µM): 1% | growth inhibition ([6]; at 33.0 µM): 29% | growth inhibition [6, 18]: 90% (active) | growth inhibition ([6]; at 50.0 µM): 55.6% | growth inhibition ([6]; at 100.0 µM): 94% (active) | growth inhibition ([7]; at 1.2 µM): 4% | growth inhibition ([7]; at 3.7 µM): 10% | growth inhibition ([7]; at 11.0 µM): 55% | growth inhibition ([7]; at 33.0 µM): 90% (active) | growth inhibition ([7]; at 100.0 µM): 99% (active) | growth inhibition [8, 17]: 22% | growth inhibition [8, 18]: 93% (active) | growth inhibition ([8]; at 50.0 µM): 91.3% (active) | growth inhibition ([9]; at 1.2 µM): -9% | growth inhibition ([9]; at 3.7 µM): -9% | growth inhibition ([9]; at 11.0 µM): -2% | growth inhibition ([9]; at 33.0 µM): 44% | growth inhibition ([9]; at 100.0 µM): 90% (active) | growth inhibition [10, 17]: 6% | growth inhibition [10, 18]: 90% (active) | growth inhibition ([10]; at 50.0 µM): 53.5% | growth inhibition ([11]; at 1.2 µM): -6% | growth inhibition ([11]; at 3.7 µM): -3% | growth inhibition [11, 17]: 3% | growth inhibition ([11]; at 11.0 µM): 2% | growth inhibition ([11]; at 33.0 µM): 27% | growth inhibition [11, 18]: 87% (active) | growth inhibition ([11]; at 50.0 µM): 41.8% | growth inhibition ([11]; at 100.0 µM): 94% (active) | growth inhibition ([12]; at 1.2 µM): -3% | growth inhibition ([12]; at 3.7 µM): 11% | growth inhibition ([12]; at 11.0 µM): 49% | growth inhibition ([12]; at 33.0 µM): 79% (active) | growth inhibition ([12]; at 100.0 µM): 98% (active) | growth inhibition ([13]; at 1.2 µM): -14% | growth inhibition ([13]; at 3.7 µM): -6% | growth inhibition ([13]; at 11.0 µM): -2% | growth inhibition ([13]; at 33.0 µM): 42% | growth inhibition ([13]; at 100.0 µM): 91% (active) | growth inhibition ([14]; at 1.2 µM): -8% | growth inhibition ([14]; at 3.7 µM): 3% | growth inhibition ([14]; at 11.0 µM): 69% | growth inhibition ([14]; at 33.0 µM): 93% (active) | growth inhibition ([14]; at 100.0 µM): 97% (active) | growth inhibition [15, 17]: 63% | growth inhibition [15, 18]: 95% (active) | growth inhibition ([15]; at 50.0 µM): 93.5% (active) | growth inhibition ([16]; at 1.2 µM): 24% | growth inhibition ([16]; at 3.7 µM): 89% (active) | growth inhibition ([16]; at 11.0 µM): 97% (active) | growth inhibition ([16]; at 33.0 µM): 97% (active) | growth inhibition ([16]; at 100.0 µM): 98% (active)
